Measured values from the supplement of paper PMC11732987, “Enantioselective OTUD7B fragment discovery through chemoproteomics screening and high-throughput optimisation” (Communications Chemistry, 2025).

Assays:
Experiment in all cases: log2 ratio of Biotin-Ahx-Ub-VS probe labelling (fragment/DMSO); higher = less target engagement (more negative = stronger competition), active = hit call of the paper (q ≤ 0.05, log2 ratio ≤ -1)
Conditions in all cases: compound concentration: 200 uM; treatment time: 3 h
USP19 = target: T1, USP19 (UniProt O94966)
T1 sequence (whole entry): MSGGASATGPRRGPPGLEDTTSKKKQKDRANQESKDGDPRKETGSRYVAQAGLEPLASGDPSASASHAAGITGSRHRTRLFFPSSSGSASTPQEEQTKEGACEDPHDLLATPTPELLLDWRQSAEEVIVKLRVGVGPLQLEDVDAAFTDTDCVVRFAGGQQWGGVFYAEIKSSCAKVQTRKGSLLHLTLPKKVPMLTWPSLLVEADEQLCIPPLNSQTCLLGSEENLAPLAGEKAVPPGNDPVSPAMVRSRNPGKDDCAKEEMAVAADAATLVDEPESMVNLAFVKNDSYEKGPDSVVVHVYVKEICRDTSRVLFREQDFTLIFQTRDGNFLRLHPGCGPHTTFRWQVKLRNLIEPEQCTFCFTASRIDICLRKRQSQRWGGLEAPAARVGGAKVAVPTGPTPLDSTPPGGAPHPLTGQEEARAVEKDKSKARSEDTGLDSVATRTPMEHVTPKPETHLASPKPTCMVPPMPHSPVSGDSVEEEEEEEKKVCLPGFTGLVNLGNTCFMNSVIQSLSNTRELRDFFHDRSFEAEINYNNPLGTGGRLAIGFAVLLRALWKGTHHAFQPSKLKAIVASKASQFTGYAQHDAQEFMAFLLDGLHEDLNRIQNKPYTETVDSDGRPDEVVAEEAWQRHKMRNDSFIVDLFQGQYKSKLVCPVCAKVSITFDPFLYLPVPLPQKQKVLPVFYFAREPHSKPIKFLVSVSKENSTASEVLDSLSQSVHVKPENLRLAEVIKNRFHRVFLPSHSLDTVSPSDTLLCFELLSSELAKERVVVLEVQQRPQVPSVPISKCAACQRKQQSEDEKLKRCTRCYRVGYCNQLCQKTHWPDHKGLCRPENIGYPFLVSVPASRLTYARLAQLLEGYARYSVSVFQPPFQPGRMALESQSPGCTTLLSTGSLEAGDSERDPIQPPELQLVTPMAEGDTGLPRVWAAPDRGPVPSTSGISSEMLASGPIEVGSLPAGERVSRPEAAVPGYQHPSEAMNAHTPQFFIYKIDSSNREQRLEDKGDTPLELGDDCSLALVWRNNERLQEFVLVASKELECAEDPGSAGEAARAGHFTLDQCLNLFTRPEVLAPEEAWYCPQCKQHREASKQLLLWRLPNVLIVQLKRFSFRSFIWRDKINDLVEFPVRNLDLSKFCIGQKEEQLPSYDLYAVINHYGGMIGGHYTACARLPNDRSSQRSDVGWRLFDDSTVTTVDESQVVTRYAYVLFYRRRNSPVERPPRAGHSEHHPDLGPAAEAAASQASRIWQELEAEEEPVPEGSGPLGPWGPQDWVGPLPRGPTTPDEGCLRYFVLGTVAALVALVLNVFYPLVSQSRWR
Procedure, shortened: (§1)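 Triplicate samples of HEK293T lysate, 495 µg each, received fragment at 200 µM or vehicle for 3 h, followed by Biotin-Ahx-Ub-VS (0.5 µM final) for 1 h. After NeutrAvidin enrichment of labelled DUBs and LysC/trypsin digestion, peptides were run by diaPASEF LC-MS/MS. The values are average log2 fragment/vehicle ratios from global-median-normalised Spectronaut label-free quantities, tested by unpaired t-test on proteins having ≥2 unique peptides.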

USP24 = USP24 (UniProt Q9UPU5)
Procedure, shortened: as §1

USP25 = target: T2, USP25 (UniProt Q9UHP3)
T2 sequence (whole entry): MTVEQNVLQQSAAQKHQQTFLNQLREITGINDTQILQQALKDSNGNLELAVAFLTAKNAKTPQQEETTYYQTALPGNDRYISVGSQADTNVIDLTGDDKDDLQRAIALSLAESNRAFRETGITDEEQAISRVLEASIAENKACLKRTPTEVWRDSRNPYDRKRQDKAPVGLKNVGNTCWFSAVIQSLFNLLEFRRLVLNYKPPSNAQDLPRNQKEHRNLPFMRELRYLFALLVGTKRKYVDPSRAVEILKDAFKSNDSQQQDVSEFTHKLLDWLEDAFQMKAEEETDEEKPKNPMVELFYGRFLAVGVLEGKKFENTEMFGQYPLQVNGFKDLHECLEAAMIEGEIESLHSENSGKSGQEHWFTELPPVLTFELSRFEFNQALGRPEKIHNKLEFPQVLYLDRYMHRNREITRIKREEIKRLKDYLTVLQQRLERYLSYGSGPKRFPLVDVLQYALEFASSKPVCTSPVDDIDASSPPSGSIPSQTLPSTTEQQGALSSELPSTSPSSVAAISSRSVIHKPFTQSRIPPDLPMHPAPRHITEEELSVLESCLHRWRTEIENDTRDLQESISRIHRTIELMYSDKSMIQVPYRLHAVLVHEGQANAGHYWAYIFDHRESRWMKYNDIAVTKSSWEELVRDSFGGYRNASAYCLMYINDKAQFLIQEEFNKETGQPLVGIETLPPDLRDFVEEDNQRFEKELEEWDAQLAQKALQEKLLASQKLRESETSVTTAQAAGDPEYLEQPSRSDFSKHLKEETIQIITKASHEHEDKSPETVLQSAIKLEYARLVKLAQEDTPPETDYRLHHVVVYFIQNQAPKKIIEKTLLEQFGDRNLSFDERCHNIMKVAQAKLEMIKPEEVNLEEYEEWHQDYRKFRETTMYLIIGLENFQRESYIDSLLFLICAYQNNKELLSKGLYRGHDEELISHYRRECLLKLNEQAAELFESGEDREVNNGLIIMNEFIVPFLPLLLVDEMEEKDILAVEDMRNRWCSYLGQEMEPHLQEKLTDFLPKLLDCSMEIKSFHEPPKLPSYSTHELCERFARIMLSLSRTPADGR
Procedure, shortened: as §1

USP28 = target: T3, USP28 (UniProt Q96RU2)
T3 sequence (whole entry): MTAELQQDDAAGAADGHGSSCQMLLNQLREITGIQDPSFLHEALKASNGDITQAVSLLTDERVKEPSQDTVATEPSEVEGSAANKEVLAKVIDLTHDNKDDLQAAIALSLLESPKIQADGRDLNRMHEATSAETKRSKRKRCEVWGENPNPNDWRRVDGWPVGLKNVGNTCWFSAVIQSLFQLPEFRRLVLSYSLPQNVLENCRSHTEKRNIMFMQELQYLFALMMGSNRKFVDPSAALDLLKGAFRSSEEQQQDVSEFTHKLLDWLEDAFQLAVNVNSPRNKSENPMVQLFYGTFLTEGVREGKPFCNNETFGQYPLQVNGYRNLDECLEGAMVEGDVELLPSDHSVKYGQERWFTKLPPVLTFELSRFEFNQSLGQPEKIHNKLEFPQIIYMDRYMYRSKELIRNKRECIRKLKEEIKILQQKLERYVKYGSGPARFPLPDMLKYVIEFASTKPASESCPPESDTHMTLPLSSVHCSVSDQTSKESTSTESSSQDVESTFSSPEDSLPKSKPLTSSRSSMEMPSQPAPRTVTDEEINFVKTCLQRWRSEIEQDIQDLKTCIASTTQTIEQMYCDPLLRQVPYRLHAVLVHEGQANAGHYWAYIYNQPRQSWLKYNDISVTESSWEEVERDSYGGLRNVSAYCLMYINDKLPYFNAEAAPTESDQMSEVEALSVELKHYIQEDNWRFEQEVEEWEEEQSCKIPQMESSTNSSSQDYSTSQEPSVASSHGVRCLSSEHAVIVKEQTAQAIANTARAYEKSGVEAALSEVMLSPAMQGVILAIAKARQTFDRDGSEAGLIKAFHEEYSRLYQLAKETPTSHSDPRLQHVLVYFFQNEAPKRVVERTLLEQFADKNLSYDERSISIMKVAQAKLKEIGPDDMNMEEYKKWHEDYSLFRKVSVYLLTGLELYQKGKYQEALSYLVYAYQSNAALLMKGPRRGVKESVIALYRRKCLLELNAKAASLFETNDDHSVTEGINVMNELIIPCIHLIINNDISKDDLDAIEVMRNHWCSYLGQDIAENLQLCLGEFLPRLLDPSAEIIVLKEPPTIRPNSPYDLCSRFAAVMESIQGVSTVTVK
Procedure, shortened: as §1

Measured: log2 ratio of Biotin-Ahx-Ub-VS probe labelling

USP24, sequence (Q9UPU5 whole entry): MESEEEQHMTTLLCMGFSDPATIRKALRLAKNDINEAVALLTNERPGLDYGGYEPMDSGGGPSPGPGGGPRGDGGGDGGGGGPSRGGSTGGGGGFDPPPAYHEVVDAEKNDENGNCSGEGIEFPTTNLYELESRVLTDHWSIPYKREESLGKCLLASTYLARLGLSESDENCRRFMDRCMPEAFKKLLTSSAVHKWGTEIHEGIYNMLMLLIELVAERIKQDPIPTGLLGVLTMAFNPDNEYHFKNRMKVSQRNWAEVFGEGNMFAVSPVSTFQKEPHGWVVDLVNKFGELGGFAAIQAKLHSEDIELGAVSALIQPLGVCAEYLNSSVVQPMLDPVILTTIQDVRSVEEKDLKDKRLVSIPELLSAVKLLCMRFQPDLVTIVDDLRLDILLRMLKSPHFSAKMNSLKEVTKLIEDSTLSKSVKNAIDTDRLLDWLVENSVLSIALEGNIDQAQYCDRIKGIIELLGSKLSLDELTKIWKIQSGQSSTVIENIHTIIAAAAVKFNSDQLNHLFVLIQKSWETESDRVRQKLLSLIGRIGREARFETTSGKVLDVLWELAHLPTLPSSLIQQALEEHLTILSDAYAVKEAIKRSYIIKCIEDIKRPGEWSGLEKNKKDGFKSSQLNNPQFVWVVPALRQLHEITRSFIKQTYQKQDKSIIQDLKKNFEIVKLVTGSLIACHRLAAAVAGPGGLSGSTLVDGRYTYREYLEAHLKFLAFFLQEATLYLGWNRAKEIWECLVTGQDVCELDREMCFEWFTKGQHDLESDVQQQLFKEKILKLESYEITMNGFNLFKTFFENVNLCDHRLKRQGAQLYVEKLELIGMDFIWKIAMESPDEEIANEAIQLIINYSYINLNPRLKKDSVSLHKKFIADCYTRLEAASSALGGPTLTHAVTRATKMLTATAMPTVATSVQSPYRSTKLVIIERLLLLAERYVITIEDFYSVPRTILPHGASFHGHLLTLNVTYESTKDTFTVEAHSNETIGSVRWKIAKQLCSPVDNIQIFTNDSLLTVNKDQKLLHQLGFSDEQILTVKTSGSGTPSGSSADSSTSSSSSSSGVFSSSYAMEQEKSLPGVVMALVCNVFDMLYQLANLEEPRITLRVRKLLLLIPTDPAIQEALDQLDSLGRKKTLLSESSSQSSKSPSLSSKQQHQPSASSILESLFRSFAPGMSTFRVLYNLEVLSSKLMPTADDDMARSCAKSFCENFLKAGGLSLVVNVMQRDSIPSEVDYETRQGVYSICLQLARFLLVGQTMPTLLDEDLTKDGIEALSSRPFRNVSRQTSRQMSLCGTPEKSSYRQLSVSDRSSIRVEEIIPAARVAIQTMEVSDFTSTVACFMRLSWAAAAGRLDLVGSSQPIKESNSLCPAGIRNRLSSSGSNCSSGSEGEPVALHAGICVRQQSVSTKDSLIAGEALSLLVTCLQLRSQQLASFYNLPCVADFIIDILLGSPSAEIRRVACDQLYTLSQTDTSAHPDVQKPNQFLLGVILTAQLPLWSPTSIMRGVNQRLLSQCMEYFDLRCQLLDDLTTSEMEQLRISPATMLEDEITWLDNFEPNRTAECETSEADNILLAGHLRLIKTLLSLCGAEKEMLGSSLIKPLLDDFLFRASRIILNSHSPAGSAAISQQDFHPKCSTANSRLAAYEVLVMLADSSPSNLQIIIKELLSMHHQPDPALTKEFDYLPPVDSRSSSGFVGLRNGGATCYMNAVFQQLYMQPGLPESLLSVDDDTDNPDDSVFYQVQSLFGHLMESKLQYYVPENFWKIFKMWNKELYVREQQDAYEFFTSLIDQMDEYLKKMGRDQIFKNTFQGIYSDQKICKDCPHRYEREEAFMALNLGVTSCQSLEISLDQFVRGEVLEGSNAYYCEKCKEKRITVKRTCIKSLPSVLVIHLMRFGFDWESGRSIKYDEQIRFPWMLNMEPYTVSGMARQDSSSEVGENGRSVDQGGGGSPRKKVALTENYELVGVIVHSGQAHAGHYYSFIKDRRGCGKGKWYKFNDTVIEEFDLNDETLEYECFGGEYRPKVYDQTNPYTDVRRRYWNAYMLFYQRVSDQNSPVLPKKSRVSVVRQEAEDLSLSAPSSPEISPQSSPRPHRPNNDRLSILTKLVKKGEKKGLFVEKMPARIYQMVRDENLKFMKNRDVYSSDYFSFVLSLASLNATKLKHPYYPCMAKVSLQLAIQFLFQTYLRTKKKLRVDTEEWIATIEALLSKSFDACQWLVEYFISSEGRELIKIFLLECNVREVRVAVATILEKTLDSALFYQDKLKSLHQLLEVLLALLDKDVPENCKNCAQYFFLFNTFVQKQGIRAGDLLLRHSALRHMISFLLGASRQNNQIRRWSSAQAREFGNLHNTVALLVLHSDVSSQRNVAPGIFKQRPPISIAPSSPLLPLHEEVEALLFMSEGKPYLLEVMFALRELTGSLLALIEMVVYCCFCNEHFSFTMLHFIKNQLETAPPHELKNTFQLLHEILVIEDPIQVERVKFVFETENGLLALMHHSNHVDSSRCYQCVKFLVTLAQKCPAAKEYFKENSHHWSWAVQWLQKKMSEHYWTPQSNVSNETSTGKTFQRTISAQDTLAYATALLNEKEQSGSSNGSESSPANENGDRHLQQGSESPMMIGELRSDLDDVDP

Cc1cc(C(=O)NC2CCN(C(=O)CCl)CC2)no1
inactive: USP19 -0.0463 | USP24 -0.225 | USP25 -0.417 | USP28 -0.353
